Laboratory results from PubChem BioAssay AID1159580 (chemical genetic matrix, 2015).
Several values for one entry are separate records, joined by “and”; a condition that tells them apart may be missing. Equal entries are not always repeated. About 2,000 (36%) of roughly 5,500 compounds were called active. Not shown: some 18% with an inconclusive outcome. Cut-off read from the data, not from the text of the source: active = normalized growth mostly below about 0.91 (no sharp cut-off); inconclusive = no clear call, values can overlap the other calls; inactive = mostly above about 0.92. The list shows a part of the results.

Assay: chemical genetic growth profiling, strain panel (AID 1159580);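 note: tested at 20 µM; growth read once vehicle control cultures reached saturation at 30 °C; 1 = growth at the plate median or of vehicle wells; lower values mean less growth of the strain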
Conditions: S. cerevisiae deletion strains, growth OD

Measured: normalized growth

CC(C)C1CCC(C(=O)N[C@@H](Cc2ccccc2)C(=O)O)CC1 (some centres not stated)
inactive: locus YAL013W, strain DEP1, stronger effect = lower value 0.994 | locus YAL021C, strain ccr4, stronger effect = lower value 0.97 | locus YAL026C, strain drs2, stronger effect = lower value 0.978 | locus YAL030W, strain snc1, stronger effect = lower value 0.975 | locus YBL061C, strain skt5, stronger effect = lower value 0.973 | locus YBR009C, strain hhf1, stronger effect = lower value 0.983 | locus YBR021W, strain FUR4, stronger effect = lower value 0.969 | locus YBR023C, strain chs3, stronger effect = lower value 0.973 | locus YBR171W, strain sec66, stronger effect = lower value 0.962 | locus YBR229C, strain ROT2, stronger effect = lower value 1.01 | locus YBR231C, strain swc5, stronger effect = lower value 0.956 | locus YBR279W, strain paf1, stronger effect = lower value 0.973 | locus YCL011C, strain gbp2, stronger effect = lower value 0.976 | locus YCL016C, strain dcc1, stronger effect = lower value 0.967 | locus YCL029C, strain bik1, stronger effect = lower value 1.02 | locus YCL061C, strain MRC1, stronger effect = lower value 0.972 | locus YCL069W, strain vba3, stronger effect = lower value 0.979 | locus YCR088W, strain abp1, stronger effect = lower value 0.971 | locus YDL005C, strain med2, stronger effect = lower value 0.974 | locus YDL035C, strain GPR1, stronger effect = lower value 0.982 | locus YDL040C, strain nat1, stronger effect = lower value 0.974 | locus YDL074C, strain BRE1, stronger effect = lower value 0.987 | locus YDL101C, strain DUN1, stronger effect = lower value 1 | locus YDL134C, strain PPH21, stronger effect = lower value 1.01 | locus YDL185W, strain tfp1, stronger effect = lower value 1.02 | locus YDL192W, strain arf1, stronger effect = lower value 1.01 | locus YDR001C, strain nth1, stronger effect = lower value 0.972 | locus YDR069C, strain doa4, stronger effect = lower value 0.986 | locus YDR101C, strain arx1, stronger effect = lower value 1.02 | locus YDR137W, strain rgp1, stronger effect = lower value 0.96 | locus YDR150W, strain NUM1, stronger effect = lower value 0.995 | locus YDR159W, strain sac3, stronger effect = lower value 0.989 | locus YDR162C, strain NBP2, stronger effect = lower value 0.987 | locus YDR195W, strain ref2 0.962 | locus YDR297W, strain sur2, stronger effect = lower value 0.976 | locus YDR318W, strain mcm21, stronger effect = lower value 1.01 | locus YDR334W, strain swr1, stronger effect = lower value 0.968 | locus YDR335W, strain msn5, stronger effect = lower value 0.974 | locus YDR388W, stronger effect = lower value 1.01 | locus YDR392W, strain spt3, stronger effect = lower value 0.985 | locus YDR502C, strain sam2, stronger effect = lower value 1.01 | locus YEL003W, strain gim4, stronger effect = lower value 0.988 | locus YEL037C, strain rad23, stronger effect = lower value 0.971 | locus YEL061C, strain CIN8 (second series), stronger effect = lower value 0.973 | locus YEL061C, strain CIN8, stronger effect = lower value 0.992 | locus YER015W, strain faa2, stronger effect = lower value 0.986 | locus YER016W, strain bim1, stronger effect = lower value 0.98 | locus YER110C, stronger effect = lower value 1.02 | locus YER111C, strain swi4, stronger effect = lower value 0.98 | locus YER155C, strain BEM2 (second series), stronger effect = lower value 0.958 | locus YER155C, strain BEM2, stronger effect = lower value 0.928 | locus YER167W, strain BCK2, stronger effect = lower value 0.994 | locus YFR010W, strain ubp6, stronger effect = lower value 0.968 | locus YGL078C, strain dbp3, stronger effect = lower value 1.01 | locus YGL086W, strain mad1, stronger effect = lower value 1.01 | locus YGL167C, strain pmr1, stronger effect = lower value 0.967 | locus YGL173C, strain kem1, stronger effect = lower value 0.97 | locus YGL227W, strain vid30, stronger effect = lower value 0.969 | locus YGL240W, strain doc1, stronger effect = lower value 0.985 | locus YGL248W, strain PDE1, stronger effect = lower value 1.01 | locus YGL253W, strain hxk2, stronger effect = lower value 0.97 | locus YGR078C, strain PAC10, stronger effect = lower value 0.984 | locus YGR135W, strain pre9, stronger effect = lower value 1.01 | locus YGR229C, strain SMI1, stronger effect = lower value 0.949 | locus YGR252W, strain gcn5, stronger effect = lower value 0.994 | locus YHR013C, strain ard1, stronger effect = lower value 0.953 | locus YHR027C, strain rpn1, stronger effect = lower value 0.993 | locus YHR030C, strain SLT2, stronger effect = lower value 1.01 and 0.98 | locus YHR079C, strain IRE1 (second series), stronger effect = lower value 1.01 | locus YHR079C, strain IRE1, stronger effect = lower value 0.986 | locus YHR094C, strain hxt1, stronger effect = lower value 1.01 | locus YHR129C, strain ARP1, stronger effect = lower value 1.01 | locus YHR142W, strain chs7, stronger effect = lower value 0.965 | locus YHR200W, strain rpn10, stronger effect = lower value 1.01 | locus YIL066C, strain RNR3, stronger effect = lower value 0.989 | locus YIL073C, strain SPO22, stronger effect = lower value 0.989 | locus YIL125W, strain kgd1, stronger effect = lower value 1.01 | locus YIR030C, strain dcg1, stronger effect = lower value 1.02 | locus YJL092W, strain hpr5, stronger effect = lower value 0.983 | locus YJL095W, strain BCK1 (second series), stronger effect = lower value 0.979 | locus YJL095W, strain BCK1, stronger effect = lower value 1 and 1.02 | locus YJL115W, strain asf1, stronger effect = lower value 0.978 | locus YJL129C, strain trk1, stronger effect = lower value 0.963 | locus YJL134W, strain LCB3, stronger effect = lower value 0.996 | locus YJL154C, strain vps35, stronger effect = lower value 0.973 | locus YJL164C, strain tpk1, stronger effect = lower value 0.992 | locus YJL166W, strain qcr8, stronger effect = lower value 0.979 | locus YJL168C, strain set2, stronger effect = lower value 1.01 | locus YJL187C, strain SWE1 (second series), stronger effect = lower value 1.01 | locus YJL187C, strain SWE1, stronger effect = lower value 0.983 | locus YJR043C, strain POL32, stronger effect = lower value 0.99 | locus YJR066W, strain TOR1, stronger effect = lower value 0.956
